Source: PubChem
GDH-TPI counter = GDH-TPI coupled enzyme inhibition counter-screen; GDH-TPI coupled enzyme counterscreen, NADH absorbance; inhibition, % at 4.8 µM; 360,000 tested, 1.2% active; in the data active = inhibition above about 30%;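 also: 0% = DMSO wells and 100% = wells lacking the enzyme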
BioA inh-1 = BioA (M. tuberculosis) enzyme inhibition. 360,000 tested, 0.096% active. purified M. tuberculosis BioA enzyme, plate reader. AID 602481. inhibition, % at 9.99 µM; in the data active = inhibition above about 40%; inconclusive = no clear call, values can overlap the other calls
FBA Mtb inh = Mtb fructose-bisphosphate aldolase inhibition | purified M. tuberculosis FBA, fluorescence read-out | inhibition, % at 1 µM | AID 588726 | 360,000 tested, 2.3% active; in the data active = inhibition above about 27%;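 also: 0% = vehicle and 100% = reference inhibitor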
Target sequence (P9WQA3 whole entry, looked up): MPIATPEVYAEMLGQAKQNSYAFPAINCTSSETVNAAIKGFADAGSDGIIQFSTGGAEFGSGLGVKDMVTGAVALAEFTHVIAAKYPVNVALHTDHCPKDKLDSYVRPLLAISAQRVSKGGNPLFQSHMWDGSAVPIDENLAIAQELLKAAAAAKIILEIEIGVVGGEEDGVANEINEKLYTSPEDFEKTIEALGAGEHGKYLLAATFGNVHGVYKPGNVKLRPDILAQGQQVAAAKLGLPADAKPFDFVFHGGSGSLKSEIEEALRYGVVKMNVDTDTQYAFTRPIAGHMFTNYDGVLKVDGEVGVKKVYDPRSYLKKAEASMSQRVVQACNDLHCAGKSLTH
SARS 3CLpro inh = SARS-CoV 3CLpro protease inhibition; P0C6X7; recombinant SARS-CoV 3CLpro, quenched FRET peptide cleavage; inhibition, % at 6 µM; 290,000 tested, 0.14% active; in the data active = inhibition above about 12%
FadD28 FP inh = blocks FadD28 binding to the bisubstrate probe | fluorescence polarization | inhibition, % at 12.5 µM | 360,000 tested, 0.22% active; in the data active = inhibition above about 8.5%, passing the limit was not always enough; inconclusive = no clear call, values can overlap the other calls
BioA inh-2 = Mtb BioA enzyme inhibition. shares compounds with BioA inh-1. purified BioA enzyme, plate reader, dose response. max activity, %. 310 tested, under 10 active. AID 651679;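 also: top concentration of the dilution series was 10 µM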
HepG2 tox 2 = kills HepG2 cells; AID 651898; 310 tested, under 10 active; HepG2 cytotoxicity, plate reader; shares compounds with BioA inh-1; max activity, %
NIH3T3 tox 5 = NIH3T3 viability loss; shares compounds with BioA inh-1; NIH3T3 cytotoxicity, plate reader; activity change, negative = cytotoxicity, % at 26 µM; 310 tested, under 10 active
Active calls of the source: *; i = inactive; u = inconclusive; x = no result given; [ ] = another dose, or the depositor's remark. Sampled rows, rich in hits. Any-hit rate of the full collection: about 3.1%. Unless noted, no rule for the calls is given here.

SMILES	GDH-TPI counter	BioA inh-1	FBA Mtb inh	SARS 3CLpro inh	FadD28 FP inh	BioA inh-2	HepG2 tox 2	NIH3T3 tox 5
COc1cccc2cc(-c3ccnc(N)n3)oc12	18	-1	3	-3	-1	x	x	x
C[C@H](O)C#Cc1cnc2c(c1)C(=O)N([C@H](C)CO)C[C@H](C)[C@H](CN(C)CC1CC1)O2	x	1	x	x	x	x	x	x
CCSc1nnc(NC(=O)c2c(-c3ccccc3Cl)noc2C)s1	0	1	2	1	-4	x	x	x
O=C(N/N=C1\CCS(=O)(=O)c2ccc(F)cc21)c1ccc([N+](=O)[O-])cc1	17	1	-3	3	-3	x	x	x
COCCNC(=O)C[C@@H]1CC[C@H]2[C@H](COc3ccc(NC(=O)Nc4cccc(F)c4)cc3C(=O)N2C)O1	x	24	x	x	x	x	x	x
O=C(Nc1ccc(F)c(F)c1)c1ccc(-n2cncn2)c([N+](=O)[O-])c1	16	79*	4	x	-1	2	-5	2
Cc1nc2ccc(NC(=O)c3cccs3)cc2s1	2	1	0	-1	-5	x	x	x
CO[C@H](CN(C)C(=O)c1ccccc1F)[C@H](C)CN([C@H](C)CO)S(=O)(=O)c1ccc(C)cc1	x	1	x	x	x	x	x	x
CCC(=O)N1CC[C@@H]2[C@@H](CO)N(C)c3ccc(-c4cccc(F)c4)cc3[C@@H]21	x	68*	x	x	x	9	i	-7
O=C(CSc1nc2ccccc2c(=O)n1-c1ccccc1)N1CCN(CCO)CC1	8	50*	2	2	-3	-5	u	0
Cc1nnc(N2CCC(C(=O)N3CCCCC3)CC2)c2nn(-c3ccc(Cl)cc3)c(C)c12	11	51*	13	3	-2	4	11	-5
O=C(C1CC1)N1CC[C@@H]2[C@H](CO)Nc3ccc(Br)cc3[C@@H]21	x	85*	x	x	x	u	i	-5
CC(C)C#Cc1cnc2c(c1)C(=O)N([C@@H](C)CO)C[C@@H](C)[C@H](CN(C)C(=O)Nc1cc(F)ccc1F)O2	x	3	x	x	x	x	x	x
O=C(C=Cc1cccs1)c1cccs1	14	0	-1	x	-3	x	x	x
O=C(c1ccc2c(c1)OCO2)N1CC[C@@H]2[C@H](CO)Nc3ccc(-c4ccc(F)cc4)cc3[C@@H]21	x	90*	x	x	x	-7	i	-13
CCOc1ccc(NC(=O)c2ccc3c(c2)N(C)CCS3)cc1	14	1	11	x	-1	x	x	x
Cc1cc(NC(=O)CN(C)S(=O)(=O)c2cnc[nH]2)ccc1Br	-1	42*	-4	8	-1	3	5	-4
CCOC(=O)C1CCN(C(=O)Nc2ccc3snnc3c2)CC1	7	72*	10	1	-1	-7	-12	4
O=C(NCCCn1ccnc1)c1cc2c(ccc3ccccc32)o1	x	x	x	-1	x	x	x	x
CCn1c(=O)c(=O)n(CC)c2cc(S(=O)(=O)Nc3cc(C)ccc3C)ccc21	7	42*	0	-3	-1	-11	-15	-16
CO[C@@H]1CN(C)C(=O)c2cc(NS(C)(=O)=O)ccc2OC[C@@H](C)N(C(=O)C2CC2)C[C@H]1C	x	-3	x	x	x	x	x	x
C[C@H](NC(=O)C[C@@H]1CC[C@@H]2[C@H](COC[C@H](O)CN2C(=O)Nc2ccccc2)O1)c1ccccc1	x	-2	x	x	x	x	x	x
CN1c2ccc(-c3cccc(F)c3)cc2[C@H]2[C@H](CCN2C(=O)C2CC2)[C@H]1CO	x	41*	x	x	x	6	i	0[23.5 µM]
C[C@H](CO)N1C[C@H](C)[C@H](CN(C)Cc2ccc(Oc3ccccc3)cc2)Oc2ccc(NC(=O)CCN3CCOCC3)cc2CC1=O	x	0	x	x	x	x	x	x
O=C(Nc1cccnc1)c1ccc(N2CCOCC2)c([N+](=O)[O-])c1	9	49*	-2	-1	0	-3	24	7
SMILES	GDH-TPI counter	BioA inh-1	FBA Mtb inh	SARS 3CLpro inh	FadD28 FP inh	BioA inh-2	HepG2 tox 2	NIH3T3 tox 5
COC(=O)C1=C(C)Nc2sc(C(N)=O)c(N)c2C1c1ccncc1 (configuration not stated)	17	76*	14	6	1	-8	-16	4
Cc1nc2sc(C(c3ccc(Cl)cc3)N3CCN(c4ccccc4F)CC3)c(O)n2n1 (configuration not stated)	6	43*	-5	-2	-3	10	-5	-4
CN(Cc1ccccc1)C(=O)CCS(=O)(=O)c1ccc2c(c1)NC(=O)CS2	0	41*	1	-1	0	8	18	8
COc1ccc(NC2CCCN(C(=O)c3ccc(C(C)=O)s3)C2)cc1 (configuration not stated)	1	84*	1	2	0	-8	-14	-1
O=C(Nc1ccc(F)cc1)NC1CCN(Cc2nnnn2Cc2ccco2)CC1	-10	74*	1	-6	-4	6	u	0
CC(=O)c1ccc(NC(=O)C2CC(=O)N(Cc3ccccc3)C2)cc1 (configuration not stated)	-5	74*	0	2	-2	-8	4	-13
C[C@@H](NC(=O)[C@H]1[C@H](CO)[C@H]2Cn3c(cccc3=O)[C@@H]1N2C(=O)C1CC1)c1ccccc1	x	0	x	x	x	x	x	x
CCN(C(=S)Nc1cccnc1)c1ccccc1	7	0	1	-5	-2	x	x	x
CCCNC(=O)C[C@H]1C[C@@H]2c3cc(N(C)C)ccc3O[C@@H]2[C@@H](CO)O1	x	-1	x	x	x	x	x	x
O=C(C[C@@H]1CC[C@@H]2[C@H](COC[C@@H](O)CN2Cc2nccs2)O1)NCc1ccc(Oc2ccccc2)cc1	x	-1	x	x	x	x	x	x
COc1cccc(NC(=O)N[C@H]2CC[C@@H](CC(=O)N3CCCCC3)O[C@H]2CO)c1	x	0	x	x	x	x	x	x
CCCC(=O)Nc1c(-c2ccccc2OC)c(=O)c2ccccc2n1C	-1	-1	6	-4	-3	x	x	x
C=CCn1c(COc2ccccc2F)nnc1SCCN1C(=O)c2ccccc2C1=O	-9	44*	-2	3	-5	-7	12	0
COc1ccccc1-c1ccc([C@@H]2[C@H]3CN(S(=O)(=O)c4cn(C)cn4)CCCCN3[C@H]2CO)cc1	x	-1	x	x	x	x	x	x
O=C(Nc1cccnc1)c1ccc(N2CCCC2)c([N+](=O)[O-])c1	7	72*	-4	-2	-3	-7	-12	1
COc1ccc(NS(=O)(=O)c2cc(OC)ccc2OC)cc1	-1	1	1	x	-2	x	x	x
COc1cccc(S(=O)(=O)N[C@H]2CC[C@H](CC(=O)NCc3ccc(Cl)cc3)O[C@@H]2CO)c1	x	-1	x	x	x	x	x	x
COCCNC(=O)C[C@H]1CC[C@@H]2[C@@H](COc3ccc(NC(=O)Nc4cccc(F)c4)cc3C(=O)N2C)O1	x	55*	x	x	x	-9	i	-2[23.5 µM]
CCNC(=O)[C@@H]1[C@@H](CO)[C@@H]2Cn3c(ccc(-c4cccnc4)c3=O)[C@@H]2N1Cc1ccc2c(c1)OCO2	x	64*	x	x	x	3	i	6[23.5 µM]
CCN1[C@H](C(=O)NCc2ccccc2)[C@@H](CO)[C@@H]2Cn3c(ccc(-c4cccnc4)c3=O)[C@@H]21	x	41*	x	x	x	32	i	6
